Laboratory results as given in PubChem BioAssay (Tox21).
Values joined by “and” are separate entries in the source; they are usually repeats but may differ in a detail not shown here. Equal values may be shown once. Some compounds were tested as several samples or in several runs, with calls that do not always agree. Active and inactive are the calls of the source. Where a call stands in place of a potency, no number is given. Unless noted, calls follow the shape of the dose curve; as a rule, active = well fitted curve in the direction sought with a large enough effect in the repeat runs; inconclusive = weak or mixed curves; inactive = no such curve, though single readings can be large; an effect the other way counts as inactive or inconclusive.

How the values were obtained:
[1] = system: thyroid hormone receptor (rat, GH3 cells); assay: qHTS assay to identify small molecule agonists of the thyroid receptor (TR) signaling pathway (AID 743066; calls by dose curve)
[2] = biological target: Estrogen receptor (Homo sapiens) (UniProt P03372); assay: qHTS assay to identify small molecule antagonists of the estrogen receptor alpha (ER-alpha) signaling pathway (AID 743069; active = well fitted curve in the direction sought with a large enough effect in the signal ratio in the repeat runs, not every such curve was filed as active; inconclusive = weak or mixed curves, or effect the other way; inactive = no such curve, though single readings can be large or run the other way; the % refers to the signal ratio; also: potency is read from the fitted curve at half-maximal effect)
Chain of Estrogen receptor (Homo sapiens) (P03372 whole entry, looked up): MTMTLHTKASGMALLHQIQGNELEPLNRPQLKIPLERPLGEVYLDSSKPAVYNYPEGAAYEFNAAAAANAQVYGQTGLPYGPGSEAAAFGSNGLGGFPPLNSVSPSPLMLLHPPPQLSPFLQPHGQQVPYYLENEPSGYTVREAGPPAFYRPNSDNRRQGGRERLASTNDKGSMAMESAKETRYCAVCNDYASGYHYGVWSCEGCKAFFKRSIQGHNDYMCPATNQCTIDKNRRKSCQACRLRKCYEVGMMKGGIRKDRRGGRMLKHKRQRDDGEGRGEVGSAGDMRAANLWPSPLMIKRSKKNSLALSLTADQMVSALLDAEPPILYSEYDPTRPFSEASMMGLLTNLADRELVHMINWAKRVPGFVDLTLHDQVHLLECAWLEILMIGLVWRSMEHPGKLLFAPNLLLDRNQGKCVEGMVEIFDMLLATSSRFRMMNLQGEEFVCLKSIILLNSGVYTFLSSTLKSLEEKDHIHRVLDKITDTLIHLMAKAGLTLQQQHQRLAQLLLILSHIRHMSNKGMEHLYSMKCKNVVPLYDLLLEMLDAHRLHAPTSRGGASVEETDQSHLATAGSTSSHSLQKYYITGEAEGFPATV
How it was run: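 HEK293 cells stably carrying an ER-alpha-UAS-bla beta-lactamase reporter were pre-cultured overnight in 2% charcoal-stripped FBS medium. Test compounds in DMSO were added together with 17beta-estradiol for 18 hr at 37C. Read-out was fluorescence after 2 hr with LiveBLAzer B/G FRET substrate at room temperature.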

[3] = qHTS assay to identify small molecule antagonists of the estrogen receptor alpha (ER-alpha) signaling pathway - cell viability counter screen (AID 743074; calls by dose curve; also: nearly all actives have a fitted effect of over 45% in size; also: potency is read from the fitted curve at half-maximal effect)
[4] = biological target: Estrogen receptor (Homo sapiens) (UniProt P03372); assay: qHTS assay to identify small molecule agonists of the estrogen receptor alpha (ER-alpha) signaling pathway (AID 743075; calls by dose curve; also: potency is read from the fitted curve at half-maximal effect)
[5] = biological target: Estrogen receptor (Homo sapiens) (UniProt P03372); assay: qHTS assay to identify small molecule agonists of the estrogen receptor alpha (ER-alpha) signaling pathway using the BG1 cell line (AID 743079); also: nearly all actives have a fitted effect of over 20% in size
[6] = qHTS assay to identify small molecule antagonists of the estrogen receptor alpha (ER-alpha) signaling pathway using the BG1 cell line (AID 743080; calls by dose curve;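 also: BG1 cells stimulated with 17beta-estradiol alongside compound; nearly all actives have a fitted effect of over 25% in size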; also: potency is read from the fitted curve at half-maximal effect)
How it was run: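 Luminescence from a 4×ERE-luciferase reporter in BG1-Luc-4E2 cells served as read-out. Cells, pre-cultured 5 days in stripped-serum phenol-red-free medium, were exposed to compound with 17beta-estradiol co-stimulation for 21.5 h at 37 C.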

[7] = qHTS assay to identify small molecule antagonists of the estrogen receptor alpha (ER-alpha) signaling pathway using the BG1 cell line - cell viability counter screen (AID 743081);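 also: compound given together with 17beta-estradiol as the ER stimulus; nearly all actives have a fitted effect of over 45% in size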; also: potency is read from the fitted curve at half-maximal effect
Aromatase (Homo sapiens) = Aromatase (Homo sapiens) (UniProt P11511); assay: qHTS assay to identify aromatase inhibitors (AID 743083); also: nearly all actives have a fitted effect of over 55% in size; also: potency is read from the fitted curve at half-maximal effect
Chain of Aromatase (Homo sapiens) (P11511 whole entry, looked up): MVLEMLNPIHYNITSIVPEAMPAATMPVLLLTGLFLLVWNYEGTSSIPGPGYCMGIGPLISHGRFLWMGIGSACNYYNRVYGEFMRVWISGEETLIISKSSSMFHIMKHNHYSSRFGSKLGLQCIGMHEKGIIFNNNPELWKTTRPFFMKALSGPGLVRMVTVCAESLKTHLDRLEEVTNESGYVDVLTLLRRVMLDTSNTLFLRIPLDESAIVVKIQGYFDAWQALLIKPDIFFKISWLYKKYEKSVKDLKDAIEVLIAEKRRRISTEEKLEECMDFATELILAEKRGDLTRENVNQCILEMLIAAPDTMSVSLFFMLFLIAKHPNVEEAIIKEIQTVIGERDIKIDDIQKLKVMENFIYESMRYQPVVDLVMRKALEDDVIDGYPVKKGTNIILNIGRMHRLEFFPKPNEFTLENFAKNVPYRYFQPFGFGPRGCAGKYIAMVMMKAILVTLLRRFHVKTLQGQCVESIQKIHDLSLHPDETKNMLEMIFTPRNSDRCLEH

[8] = qHTS assay to identify aromatase inhibitors - cell viability counter screen (AID 743084);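 also: cells stimulated with testosterone during compound exposure; nearly all actives have a fitted effect of over 55% in size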; also: potency is read from the fitted curve at half-maximal effect
[9] = biological target: Aryl hydrocarbon receptor (Homo sapiens) (UniProt P35869); assay: qHTS assay to identify small molecule that activate the aryl hydrocarbon receptor (AhR) signaling pathway (AID 743085); also: nearly all actives have a fitted effect of over 15% in size; also: potency is read from the fitted curve at half-maximal effect;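 as to activation: HG2L7.5c1 human HepG2 liver cells with stably integrated DRE-driven firefly reporter; series mostly up to about 70 µM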
Chain of Aryl hydrocarbon receptor (Homo sapiens) (P35869 whole entry, looked up): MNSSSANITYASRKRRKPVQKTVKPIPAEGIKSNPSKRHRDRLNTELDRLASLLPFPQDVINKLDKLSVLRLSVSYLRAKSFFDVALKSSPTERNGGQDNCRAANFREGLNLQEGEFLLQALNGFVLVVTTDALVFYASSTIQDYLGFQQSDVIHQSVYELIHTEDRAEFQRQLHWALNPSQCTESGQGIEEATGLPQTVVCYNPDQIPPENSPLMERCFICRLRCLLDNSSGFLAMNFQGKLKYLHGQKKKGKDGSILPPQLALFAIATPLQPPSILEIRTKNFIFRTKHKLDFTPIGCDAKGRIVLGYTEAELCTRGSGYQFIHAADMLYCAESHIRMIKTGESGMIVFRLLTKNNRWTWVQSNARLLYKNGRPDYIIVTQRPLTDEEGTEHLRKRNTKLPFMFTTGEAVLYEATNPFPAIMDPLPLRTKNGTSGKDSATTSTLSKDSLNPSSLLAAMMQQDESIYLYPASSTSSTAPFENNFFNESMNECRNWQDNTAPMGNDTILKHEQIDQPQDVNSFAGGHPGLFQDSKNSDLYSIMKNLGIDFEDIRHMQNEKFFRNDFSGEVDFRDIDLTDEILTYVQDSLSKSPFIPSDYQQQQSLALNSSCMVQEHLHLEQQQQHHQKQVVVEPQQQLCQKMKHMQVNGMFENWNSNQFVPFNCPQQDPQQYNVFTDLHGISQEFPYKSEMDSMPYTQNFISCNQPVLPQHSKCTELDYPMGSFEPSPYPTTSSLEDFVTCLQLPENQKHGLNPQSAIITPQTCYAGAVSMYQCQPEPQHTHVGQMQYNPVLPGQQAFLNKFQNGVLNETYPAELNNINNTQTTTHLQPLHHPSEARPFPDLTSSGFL
How it was run: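 Reporter assay in engineered HepG2 line HG2L7.5c1, whose plasmid carries twenty dioxin responsive elements upstream of firefly luciferase. Treatment lasted 24 h at 37C; ONE-Glo luminescence gauged induction.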

[10] = qHTS assay to identify small molecule that activate the aryl hydrocarbon receptor (AhR) signaling pathway - cell viability counter screen (AID 743086); also: nearly all actives have a fitted effect of over 45% in size; also: potency is read from the fitted curve at half-maximal effect
How it was run: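 HepG2-AhR-luc (HG2L7.5c1) cells, 4000/well, were preincubated 5 h at 37C, exposed to compound in qHTS format for 24 hr at 37C, then given CellTiter-Fluor for 30 min; viability was read as fluorescence in the reporter wells.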

[11] = biological target: Peroxisome proliferator-activated receptor gamma (Homo sapiens) (UniProt P37231); assay: qHTS assay to identify small molecule agonists of the peroxisome proliferator-activated receptor gamma (PPARg) signaling pathway (AID 743094; active = well fitted activation curve with a large enough effect in the signal ratio in the repeat runs, not every such curve was filed as active; inconclusive = weak or mixed curves, or effect the other way; inactive = no such curve, though single readings can be large or run the other way; the % refers to the signal ratio; also: potency is read from the fitted curve at half-maximal effect)
Chain of Peroxisome proliferator-activated receptor gamma (Homo sapiens) (P37231 whole entry, looked up): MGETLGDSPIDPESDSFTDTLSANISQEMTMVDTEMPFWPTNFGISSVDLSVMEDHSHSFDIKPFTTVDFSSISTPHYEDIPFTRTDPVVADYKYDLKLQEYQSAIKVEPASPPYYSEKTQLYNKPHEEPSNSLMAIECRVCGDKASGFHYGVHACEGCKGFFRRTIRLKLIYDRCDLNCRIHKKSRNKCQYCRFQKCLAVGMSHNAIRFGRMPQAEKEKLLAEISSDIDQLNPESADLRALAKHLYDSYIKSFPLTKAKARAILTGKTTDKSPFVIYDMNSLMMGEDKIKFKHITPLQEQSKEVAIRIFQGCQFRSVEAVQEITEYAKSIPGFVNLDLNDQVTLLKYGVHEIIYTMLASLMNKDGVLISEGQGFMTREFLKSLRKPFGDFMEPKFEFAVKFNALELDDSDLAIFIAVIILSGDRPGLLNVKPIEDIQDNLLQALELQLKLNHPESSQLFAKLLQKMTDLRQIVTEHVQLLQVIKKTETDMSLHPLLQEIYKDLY
How it was run: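 GeneBLAzer PPARg UAS-bla HEK293H cells were plated, rested 5 h, then exposed to compounds for 17 h at 37C. Beta-lactamase activity was read by LiveBLAzer B/G FRET substrate fluorescence after 1 h at room temperature.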

[12] = qHTS assay to identify small molecule antagonists of the peroxisome proliferator-activated receptor gamma (PPARg) signaling pathway - cell viability counter screen (AID 743194); also: nearly all actives have a fitted effect of over 55% in size
How it was run: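 PPARg-UAS-bla HEK293H cells were plated, rested 5 h at 37 C, then treated with compounds plus rosiglitazone (50 nM final) for 17 h at 37 C; viability was then read by CellTiter-Glo luminescence after 30 min at room temperature.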

[13] = qHTS assay for small molecule agonists of the antioxidant response element (ARE) signaling pathway (AID 743202; active = well fitted activation curve with a large enough effect in the signal ratio in the repeat runs, not every such curve was filed as active; inconclusive = weak or mixed curves, or effect the other way; inactive = no such curve, though single readings can be large or run the other way; the % refers to the signal ratio; also: potency is read from the fitted curve at half-maximal effect)
How it was run: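 Read-out: LiveBLAzer B/G FRET substrate fluorescence after 2 h at room temperature, following 16 h compound treatment at 37 C of HepG2 cells carrying an ARE-driven beta-lactamase reporter.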

[14] = qHTS assay for small molecule agonists of the antioxidant response element (ARE) signaling pathway - cell viability counter screen (AID 743203; calls by dose curve; also: nearly all actives have a fitted effect of over 55% in size)
How it was run: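 ARE-bla HepG2 cells were plated, rested 5 h at 37C/5% CO2, then exposed to compounds in DMSO for 16 h. Viability was read as CellTiter-Glo luminescence after 30 min at room temperature, in the same wells as the ARE screen.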

[15] = qHTS assay for small molecule activators of the heat shock response signaling pathway - cell viability counter screen (AID 743209); also: nearly all actives have a fitted effect of over 50% in size; also: potency is read from the fitted curve at half-maximal effect
How it was run: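 HSE-bla HeLa cells plated overnight, then exposed to Tox21 compounds (23 nL in DMSO) for 5 h at 37 C. After the bla reporter read, CellTiter-Glo was added in the same wells and luminescence read after 30 min at room temperature.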

[16] = qHTS assay for small molecule activators of the heat shock response signaling pathway (AID 743210; active = well fitted activation curve with a large enough effect in the signal ratio in the repeat runs, with a control signal flat, not every such curve was filed as active; inconclusive = weak or mixed curves; the % refers to the signal ratio; also: series mostly up to about 63 µM)
How it was run: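 HSE-bla HeLa cells (beta-lactamase reporter under heat shock response elements) were exposed to compounds for 5 h at 37 C, then loaded with LiveBLAzer B/G FRET substrate for 2.5 h at room temperature before fluorescence reading.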

[17] = qHTS assay to identify small molecule antagonists of the thyroid receptor (TR) signaling pathway (AID 743065); also: nearly all actives have a fitted effect of over 55% in size; also: potency is read from the fitted curve at half-maximal effect
How it was run: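 GH3.TRE-Luc rat pituitary cells carrying two TR response elements driving luciferase were plated for 4 h, given compound plus 1 nM T3 (final), and incubated 23.5 h at 37 C. ONE-Glo luminescence measured reporter inhibition; CellTiter-Fluor fluorescence tracked cytotoxicity.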

[18] = biological target: Peroxisome proliferator-activated receptor gamma (Homo sapiens) (UniProt P37231); assay: qHTS assay to identify small molecule antagonists of the peroxisome proliferator-activated receptor gamma (PPARg) signaling pathway (AID 743191; calls by dose curve; also: nearly all actives have a fitted effect of over 30% in size; also: potency is read from the fitted curve at half-maximal effect)
How it was run: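 GeneBLAzer PPARg UAS-bla HEK293H cells carrying a UAS-driven beta-lactamase reporter were plated at 3000 cells/well, preincubated 5 h at 37C, then given compound for 17 h at 37C; LiveBLAzer B/G FRET substrate was read after 1 h at room temperature.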

Structure (SMILES)	Potency [1]	Potency [2]	Potency [3]	Potency [4]	Potency [5]	Potency [6]	Potency [7]	Potency (Aromatase (Homo sapiens))	Potency [8]	Potency [9]	Potency [10]	Potency [11]	Potency [12]	Potency [13]	Potency [14]	Potency [15]	Potency [16]	Potency [17]	Potency [18]
CCC(C)CO (stereo not drawn)	inactive	inactive	inactive	inactive	inactive	inactive	inactive	inactive	inactive	inactive	inactive	inactive	inactive	inactive	inactive	inactive	inactive	–	–
O=C(O)c1ccccc1Nc1cccc(C(F)(F)F)c1	inactive	–	inactive	inactive	inactive	inactive	inactive	inactive	inactive	inactive	inactive	inactive	–	54500 nM (active)	inactive	inactive	inactive	23.7 µM (active) and 27.3 µM (active)	–
CCCc1c(OCCCCc2nn[nH]n2)ccc(C(C)=O)c1O	inactive	–	inactive	inactive	inactive	inactive	inactive	inactive	inactive	–	–	2190 nM (active)	inactive	–	inactive	inactive	inactive	23.7 µM (active) and 61.1 µM (active)	–
O=C(Nc1ccc([N+](=O)[O-])cc1Cl)c1cc(Cl)ccc1O	–	inactive	–	inactive	–	841 nM (active)	inactive	inactive and 1.93 µM (active)	inactive	211 nM (active)	inactive	–	–	inactive	–	309 nM (active)	–	–	–
CC(C)=CCCC(C)CCO (stereo not drawn)	inactive	inactive	inactive	inactive	inactive	inactive	inactive	inactive	inactive	inactive	inactive	inactive	inactive	inactive	inactive	inactive	inactive	–	–
C=C(C)C1CC=C(C)CC1 (stereo not drawn)	–	inactive	inactive	inactive	inactive	inactive	inactive	inactive	inactive	inactive	inactive	–	–	inactive	–	inactive	inactive	–	–
COC(=O)c1ccccc1	inactive	–	inactive	–	–	–	inactive	inactive	inactive	inactive	inactive	inactive	inactive	inactive	inactive	inactive	inactive	–	inactive
COc1cccc2c1C(=O)c1c(O)c3c(c(O)c1C2=O)C[C@@](O)(C(=O)CO)C[C@@H]3O[C@H]1C[C@H](N)[C@H](O)[C@H](C)O1	inactive	inactive and 6.01 µM [inconclusive] (active) and 3.46 µM [inconclusive] (active)	inactive	inactive and 2.68 µM [inconclusive] (active) and 15.5 µM [inconclusive] (active)	inactive	inactive	inactive and 27.3 µM (active)	inactive and 6.68 µM (active) and 1.72 µM (active)	inactive and 13.3 µM (active) and 12.2 µM (active)	inactive	inactive and 3.85 µM (active)	inactive	–	266 nM (active)	–	–	–	–	2370 nM (active)
O=CCc1ccccc1	inactive	–	inactive	–	–	–	inactive	inactive	inactive	inactive	inactive	inactive	–	–	inactive	inactive	inactive	–	–
C/C=C/C(=O)O	inactive	–	inactive	–	–	–	inactive	–	–	–	–	–	inactive	inactive	inactive	inactive	inactive	inactive	–
c1ccc2c(c1)c1cccc3ccc4cccc2c4c31	inactive	inactive	3.07 µM (active) and inactive	inactive	inactive	inactive	inactive	inactive	inactive	inactive	inactive	–	–	60700 nM (active)	inactive	inactive	inactive	–	–
Cn1cnc([N+](=O)[O-])c1Sc1ncnc2nc[nH]c12	inactive	inactive	inactive	inactive	inactive	–	inactive	inactive	inactive	inactive and 19.2 µM (active)	–	inactive	–	8410 nM (active)	–	inactive	–	–	–
C=C(C)C(=O)OCCOC(=O)C(=C)C	inactive	inactive	inactive	inactive	inactive	inactive	inactive	inactive	inactive	inactive	–	inactive	inactive	inactive	inactive	inactive	inactive	–	–
